PubChem BioAssay (NCI)
This is part of a sample that, as a whole, favours compounds with a hit. Of some 83,000 tested, about 20% had one in any assay.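 Each cell line was grown in a 96-well plate and treated with one concentration of compound for 48 hours. Values below 10 were considered active.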 Unmarked numbers belong to inactive results. The source made the active and inactive calls.

How the values were obtained:
Test in all cases: NCI-60 one-dose screen, 48 h (100 = growth as untreated, 0 = no growth, -100 = all killed)
Conditions in all cases: 10 µM
NCI-H23 lung = test system: NCI-H23 lung
NCI-H522 lung = test system: NCI-H522 lung
MDA-MB-231 breast = test system: MDA-MB-231 breast
M14 melanoma = test system: M14 melanoma
SK-MEL-5 melanoma = test system: SK-MEL-5 melanoma
LOX IMVI melanoma = test system: LOX IMVI melanoma
CCRF-CEM leukemia = test system: CCRF-CEM leukemia
MOLT-4 leukemia = test system: MOLT-4 leukemia
SR leukemia = test system: SR leukemia
OVCAR-8 ovarian = test system: OVCAR-8 ovarian
OVCAR-5 ovarian = test system: OVCAR-5 ovarian
OVCAR-4 ovarian = test system: OVCAR-4 ovarian
SK-OV-3 ovarian = test system: SK-OV-3 ovarian
IGROV1 ovarian = test system: IGROV1 ovarian
HS 578T breast = test system: HS 578T breast
NCI/ADR-RES ovarian = test system: NCI/ADR-RES ovarian
T-47D breast = test system: T-47D breast
SW-620 colon = test system: SW-620 colon
MCF7 breast = test system: MCF7 breast
HCT-116 colon = test system: HCT-116 colon

Row | SMILES | growth (NCI-H23 lung) | growth (NCI-H522 lung) | growth (MDA-MB-231 breast) | growth (M14 melanoma) | growth (SK-MEL-5 melanoma) | growth (LOX IMVI melanoma) | growth (CCRF-CEM leukemia) | growth (MOLT-4 leukemia) | growth (SR leukemia) | growth (OVCAR-8 ovarian) | growth (OVCAR-5 ovarian) | growth (OVCAR-4 ovarian) | growth (SK-OV-3 ovarian) | growth (IGROV1 ovarian) | growth (HS 578T breast) | growth (NCI/ADR-RES ovarian) | growth (T-47D breast) | growth (SW-620 colon) | growth (MCF7 breast) | growth (HCT-116 colon)
1 | CC1=C[C@H]2O[C@@H]3C[C@H]4OC(=O)/C=C\C=C\[C@H]([C@@H](C)O)OCC/C(C)=C/C(=O)OC[C@@]2(CC1)[C@]4(C)[C@]31CO1 | -36.1% (active) | -39.3% (active) | -29.6% (active) | -73.7% (active) | -89.2% (active) | -81.1% (active) | -11.5% (active) | -18.5% (active) | -9.9% (active) | -24.4% (active) | -14.8% (active) | -22.1% (active) | -23.5% (active) | -10.7% (active) | -9.53% (active) | -20% (active) | -20% (active) | 0.094% (active) | -10.6% (active) | -28.7% (active)
2 | CC(C)=CCc1c2c(c(O)c3c1O[C@]14C(=C[C@@H]5C[C@H]1C(C)(C)O[C@@]4(C/C=C(/C)C(=O)O)C5=O)C3=O)C=CC(C)(C)O2 | -45.4% (active) | -70.9% (active) | -56.1% (active) | -50.1% (active) | -98.9% (active) | -95.6% (active) | -1.96% (active) | -15.6% (active) | -3.62% (active) | -59.4% (active) | -80.5% (active) | -63.6% (active) | -38.9% (active) | -55.2% (active) | -11.1% (active) | 4.39% (active) | -40.7% (active) | -75.1% (active) | -61% (active) | -71.5% (active)
3 | N#Cc1nc(-c2ccccc2)oc1N1CCC(S(=O)(=O)F)CC1 | 99.2% | 93.9% | 98.7% | 106% | 96.3% | 104% | 100% | 94.3% | 83.4% | 94.3% | 104% | 101% | 107% | 103% | 98.5% | 104% | 106% | 103% | 98.2% | 101%
4 | COc1cc2c(O[C@@H]3OC[C@H](O)[C@H](O)[C@H]3O)c3c(c(-c4ccc5c(c4)OCO5)c2cc1OC)C(=O)OC3 | 72.8% | 13.5% | 22.9% | 31.3% | -93.4% (active) | -57.7% (active) | 46.6% | 110% | 14.5% | 22% | 39.4% | 74% | 69.1% | 53% | 91.1% | 90.1% | 18.2% | 68.8% | 71.2% | 29.1%
5 | C[C@@H]1C[C@H]2C(=O)O[C@@H](C)C(NC(=O)[C@H](Cc3cc(F)cc(F)c3)NC(=O)Nc3ccc(OS(=O)(=O)F)cc3)C(=O)N3CCC[C@H]3C(=O)N3CCO[C@H](C)[C@H]3C(=O)N[C@@H](CO)C(=O)N2C1 (stereo not given in full) | 36.1% | 20.3% | 32% | 23.6% | -6.32% (active) | 7.58% (active) | 34.1% | 43.8% | 25.3% | 23.6% | 33.4% | 26.2% | 18.7% | 47.4% | 40.2% | 99.2% | 33% | 39% | 16.8% | 9.86% (active)
6 | CC1=C[C@H]2O[C@@H]3C[C@@H](O)[C@](C)([C@@]2(C)CC1)[C@@]31CO1 | 28.4% | 31% | 42.4% | 6.68% (active) | 12.1% | 13.6% | 13.8% | 9.97% (active) | 18.1% | 27.7% | 78.9% | 32% | 22.9% | 28.3% | 37.8% | 36.1% | 29.6% | 24% | 17.6% | 7.52% (active)
7 | CCC(C)[C@H]1C(=O)O[C@H](C(C)C)C(=O)N(C)[C@@H](C(C)C)C(=O)O[C@H](C(C)C)C(=O)N(C)[C@@H](C(C)C)C(=O)O[C@H](C(C)C)C(=O)N1C (stereo not given in full) | 10% | 7.23% (active) | 7.98% (active) | 21.2% | -33.5% (active) | 9.79% (active) | 7.02% (active) | -13% (active) | 8.09% (active) | 14.9% | 20.7% | 20.3% | -9.75% (active) | 34.4% | 30.4% | 5.25% (active) | 3.16% (active) | 17.4% | 12.5% | 12.2%
